Assay results as given in PubChem BioAssay (NCATS).
Results filed as inconclusive are left out. A number with no mark means an inactive call. Calls come from the whole dose curve; as a rule, active = well fitted curve in either direction with a large enough effect (not every such curve was filed as active); inconclusive = small, poorly fitted or top-dose-only effect, or another doubt; inactive = flat fitted curve, though single readings scatter.

Experiment: Stat Signaling Pathway (AID 446)
Conditions: ME-180 (cervical carcinoma) SIE beta-lactamase reporter, IL-6 stimulated, 5 h; at 7.69 µM (top of the series) unless noted
Procedure: NCGC Assay Overview: The IL-6/STAT signaling pathway was assayed in ME-180 cervical carcinoma cells by a beta-lactamase reporter gene controlled by a STAT Inducible Element (SIE). This reporter is induced by IL-6 at 40 pM AC50 and inhibited by the pan JAK inhibitor, 2-(1,1-Dimethylethyl)-9-fluoro-3,6-dihydro-7H-benz[h]-imidaz[4,5-f]isoquinolin-7-one, at approximately 10 nM AC50. Plated cells were incubated overnight and on the following day, stimulated with 40 pM IL-6 for 5 hrs. The assay was screened at the AC50 of IL-6 activation to identify both inhibitors and activators of IL-6/STAT signaling.
NCGC Assay Protocol Summary: Cells were trypsinized, washed in assay medium (AM, OPTI MEM with 0.5% fetal bovine serum, 0.1 mM nonessential amino acids, 1 mM sodium pyruvate, 10mM HEPES pH 7.3, 100U/ml penicillin, and 100 ug/ml streptomycin) and suspended at 6 x 10e5/ml in AM. Approximately […] cells in 5 uL/well was dispensed into 1536 well plates and the cells were incubated overnight at 37 C. 23 nL of compound were delivered by a pin tool and 1 uL of IL-6 (40 pM final concentration in AM) was added. After centrifugation at 1000 rpm for less than a minute, plates were incubated at 37C for 5 hrs. One uL of detector mix (LiveBLAzerTM, Invitrogen) was added, the plates incubated at room temperature for 2.5 hrs, and fluorescence intensity at 460 and 530 nm emission was measured at 405 nm excitation by an Envision (Perkin Elmer) or Safire II (Tecan). Data were normalized by GeneData to the controls for AC90 stimulation (300 pM IL-6) and to AC90 inhibition (125 nM Jak inhibitor, 40 pM IL-6 in AM).
% is set by controls: 0 for no effect and ±100 for the full control effect.

For `COc1ccccc1-c1cncnc1NCCc1cnc[nH]1`, which activity, negative = inhibition is on record?
The activity, negative = inhibition was -11.6%.

With `COc1cccc(-c2nccc(NCc3cccc(C)c3)n2)c1` as the molecule, how does the activity, negative = inhibition read?
Its activity, negative = inhibition is -25.6%.

For `COCCNc1cc(-c2c(C)noc2C)ncn1`, which activity, negative = inhibition is on record?
The activity, negative = inhibition was 0.472%.

With `Cc1nc2cnc(N3CCOCC3)nc2n(C2CC2)c1=O` as the molecule, how does the activity, negative = inhibition read?
Its activity, negative = inhibition is -3.09%.

With `CN1CCN(c2ncc3nc(CCc4ccccc4)c(=O)n(Cc4ccc(F)cc4)c3n2)CC1` as the molecule, how does the activity, negative = inhibition read?
Its activity, negative = inhibition is -1.54%.

For `CN(C)c1ncc2ncc(=O)n(CCc3ccccc3)c2n1`, which activity, negative = inhibition is on record?
Its activity, negative = inhibition is -10.8%.

Which activity, negative = inhibition does the source give for `O=C(c1cc(C(F)(F)F)cc(C(F)(F)F)c1)N1CCC2(CC1)CN(c1ccccc1)C2` here?
Its activity, negative = inhibition is 2.58%.

For `COCCNc1nc(-c2ccccc2OC)nc2ccccc12`, which activity, negative = inhibition is on record?
The activity, negative = inhibition was 7.08%.

With `O=C(Nc1ccccc1)N1CCC2(CC1)CCN(C(=O)c1cnccn1)CC2` as the molecule, how does the activity, negative = inhibition read?
The activity, negative = inhibition was 2.97%.

For `O=C(c1ccncc1)N1CCC[C@@]2(CCN(c3ncccn3)C2)C1`, which activity, negative = inhibition is on record?
The activity, negative = inhibition was 1.34%.

With `CN(C)c1ncnc2ccc(-c3ccccc3C#N)cc12` as the molecule, how does the activity, negative = inhibition read?
Its activity, negative = inhibition is 18.9%.

Which activity, negative = inhibition does the source give for `COc1ccc(-n2c(=O)cnc3cnc(OC)nc32)cc1` here?
Its activity, negative = inhibition is -11.2%.

With `O=c1cnc2cnc(Oc3cccc(Cl)c3)nc2n1C[C@H]1CCCO1` as the molecule, how does the activity, negative = inhibition read?
Its activity, negative = inhibition is -13.3%.

For `COc1ccc(Oc2ncc3nc(-c4ccc(Cl)cc4)c(=O)n(C[C@H]4CCCO4)c3n2)cc1`, which activity, negative = inhibition is on record?
The activity, negative = inhibition was -13.9%.

For `Oc1ccc(/C=C\c2cc(O)cc(O)c2)cc1`, which activity, negative = inhibition is on record?
The activity, negative = inhibition was -21.4% [at 17.2 µM].

With `CC(=O)N1CCC[C@@]2(CCN(Cc3ccccc3)C2)C1` as the molecule, how does the activity, negative = inhibition read?
Its activity, negative = inhibition is -3.06%.

For `Cc1cccc(CNc2ncncc2-c2cccc(C#N)c2)c1`, which activity, negative = inhibition is on record?
The activity, negative = inhibition was 14.8%.

With `COCC(=O)N1CCC2(CC1)CN(c1ccccn1)C2` as the molecule, how does the activity, negative = inhibition read?
The activity, negative = inhibition was 9.91%.

For `O=C(c1cc(C(F)(F)F)cc(C(F)(F)F)c1)N1CCC2(CC1)CCN(c1ccccn1)CC2`, which activity, negative = inhibition is on record?
The activity, negative = inhibition was -1.33%.

Which activity, negative = inhibition does the source give for `CS(=O)(=O)N1CCC2(CCN(Cc3ccncc3)CC2)CC1` here?
Its activity, negative = inhibition is 10.3%.

Which activity, negative = inhibition does the source give for `Cn1c(=O)c(-c2cccc(C#N)c2)nc2cnc(Oc3ccccc3)nc21` here?
Its activity, negative = inhibition is 1.85%.

Which activity, negative = inhibition does the source give for `COCCNc1ncnc2ccc(-c3ccoc3)cc12` here?
Its activity, negative = inhibition is -12.8%.

Which activity, negative = inhibition does the source give for `O=c1c(CCc2ccccc2)nc2cncnc2n1Cc1ccc(F)cc1` here?
The activity, negative = inhibition was -6.1%.

For `Fc1ccc(Nc2ncncc2-c2ccoc2)cc1`, which activity, negative = inhibition is on record?
The activity, negative = inhibition was 4.97%.

Which activity, negative = inhibition does the source give for `COc1ccc(-c2nc3cnc(Oc4cccc(Cl)c4)nc3n(C3CC3)c2=O)cc1` here?
The activity, negative = inhibition was 15%.

With `COc1ccc(CNc2ncncc2-c2cccnc2)c(OC)c1` as the molecule, how does the activity, negative = inhibition read?
Its activity, negative = inhibition is 0.586%.

With `COc1ccc(CNc2cc(-c3ccoc3)ncn2)c(OC)c1` as the molecule, how does the activity, negative = inhibition read?
Its activity, negative = inhibition is 19.9%.

Which activity, negative = inhibition does the source give for `COc1cccc(Nc2ncc3ncc(=O)n(CCc4ccccc4)c3n2)c1` here?
The activity, negative = inhibition was -3.68%.

For `COCCn1c(=O)c(C)nc2cnc(N3CCNCC3)nc21`, which activity, negative = inhibition is on record?
Its activity, negative = inhibition is -2.95%.

For `COc1cccc(-c2ccc3ncnc(NCc4cccs4)c3c2)c1`, which activity, negative = inhibition is on record?
Its activity, negative = inhibition is -19.5%.

For `COCC(=O)N1CCC2(CCCN(C(=O)Nc3ccc(OC)cc3)C2)CC1`, which activity, negative = inhibition is on record?
The activity, negative = inhibition was -3.45%.

Which activity, negative = inhibition does the source give for `CN1CCN(c2cc(-c3ccccc3C(F)(F)F)ncn2)CC1` here?
The activity, negative = inhibition was 8.15%.

For `CN(C)c1ncnc2ccc(-c3ccoc3)cc12`, which activity, negative = inhibition is on record?
The activity, negative = inhibition was -10.6%.

Which activity, negative = inhibition does the source give for `CN(Cc1ccco1)c1ncnc2ccc(-c3cccc(C#N)c3)cc12` here?
Its activity, negative = inhibition is -5.78%.

With `O=c1c(-c2cc(F)cc(F)c2)nc2cnc(Nc3ccccc3)nc2n1C[C@H]1CCCO1` as the molecule, how does the activity, negative = inhibition read?
Its activity, negative = inhibition is 1.12%.

With `CS(=O)(=O)N1CCC2(CCCN(c3ccncc3)C2)CC1` as the molecule, how does the activity, negative = inhibition read?
Its activity, negative = inhibition is -2.99%.

For `COCC(=O)N1CCC2(CC1)CCN(C(=O)Nc1ccc(OC)cc1)CC2`, which activity, negative = inhibition is on record?
Its activity, negative = inhibition is -0.498%.

For `COc1ccc(NC(=O)N2CCCC3(CCN(C(=O)c4csnn4)CC3)C2)cc1`, which activity, negative = inhibition is on record?
The activity, negative = inhibition was -9.13%.

For `CN(C)c1ncnc2ccc(-c3cccnc3)cc12`, which activity, negative = inhibition is on record?
The activity, negative = inhibition was 9.76%.

For `Cc1nc2cnc(N3CCN(C)CC3)nc2n(-c2ccccc2)c1=O`, which activity, negative = inhibition is on record?
Its activity, negative = inhibition is -7.64%.
